Experimental data reported in PubChem BioAssay AID1159580 (chemical genetic matrix, 2015).
Out of some 5,500 compounds screened, about 2,000 (36%) were called active. Another 18% or so got no clear call; they are omitted. Rule as the data show it: active = normalized growth mostly below about 0.91 (no sharp cut-off); inconclusive = no clear call, values can overlap the other calls; inactive = mostly above about 0.92. Some of the results follow.

Experiment: chemical genetic growth profiling, strain panel (AID 1159580);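 also: tested at 20 µM; growth read once vehicle control cultures reached saturation at 30 °C; 1 = growth at the plate median or of vehicle wells; lower values mean less growth of the strain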
Details: growth OD
[1] = S. cerevisiae deletion strains, locus YAL013W, strain DEP1, active compounds read low
[2] = S. cerevisiae deletion strains, locus YBR229C, strain ROT2, active compounds read low
[3] = S. cerevisiae deletion strains, locus YDL101C, strain DUN1, active compounds read low
[4] = S. cerevisiae deletion strains, locus YDR150W, strain NUM1, active compounds read low
[5] = S. cerevisiae deletion strains, locus YEL061C, strain CIN8, active compounds read low
[6] = S. cerevisiae deletion strains, locus YGR078C, strain PAC10, active compounds read low
[7] = S. cerevisiae deletion strains, locus YHR030C, strain SLT2, active compounds read low
[8] = S. cerevisiae deletion strains, locus YHR087W, strain rtc3, active compounds read low
[9] = S. cerevisiae deletion strains, locus YJL187C, strain SWE1, active compounds read low
[10] = S. cerevisiae deletion strains, locus YJR043C, strain POL32, active compounds read low
[11] = S. cerevisiae deletion strains, locus YJR075W, strain HOC1, active compounds read low
[12] = S. cerevisiae deletion strains, locus YKL190W, strain CNB1, active compounds read low
[13] = S. cerevisiae deletion strains, locus YLR039C, strain RIC1, active compounds read low
[14] = S. cerevisiae deletion strains, locus YLR058C, strain SHM2 (second series), active compounds read low
[15] = S. cerevisiae deletion strains, locus YLR085C, strain ARP6, active compounds read low
[16] = S. cerevisiae deletion strains, locus YLR262C, strain YPT6, active compounds read low
[17] = S. cerevisiae deletion strains, locus YML094W, strain GIM5, active compounds read low
[18] = S. cerevisiae deletion strains, locus YMR219W, strain ESC1, active compounds read low
[19] = S. cerevisiae deletion strains, locus YMR263W, strain SAP30, active compounds read low
[20] = S. cerevisiae deletion strains, locus YNL153C, strain GIM3, active compounds read low
[21] = S. cerevisiae deletion strains, locus YNL298W, strain CLA4 (second series), active compounds read low
[22] = S. cerevisiae deletion strains, locus YNL322C, strain KRE1, active compounds read low
[23] = S. cerevisiae deletion strains, locus YNR030W, strain Alg12, active compounds read low
[24] = S. cerevisiae deletion strains, locus YPL055C, strain LGE1, active compounds read low
[25] = S. cerevisiae deletion strains, locus YPL241C, strain CIN2, active compounds read low
[26] = S. cerevisiae deletion strains, locus YPR135W, strain CTF4, active compounds read low

Measured: normalized growth

Cc1ccc(C)n1-c1ccc(C(=O)NNS(=O)(=O)c2ccc(Cl)cc2)cc1
active: [25] 1.14 [resistant]
inactive: [1] 1.01 | [2] 1.01 | [3] 1.04 | [4] 0.991 | [5] 1.01 | [6] 1.01 | [7] 0.955 | [8] 1.01 | [9] 1.02 | [10] 0.999 | [11] 0.995 | [12] 0.978 | [13] 0.985 | [14] 1 | [15] 0.962 | [16] 0.98 | [17] 1.1 | [18] 1 | [19] 1 | S. cerevisiae deletion strains, locus YMR307W, strain GAS1, active compounds read low 0.979 | [20] 1.01 | [21] 0.945 | [22] 1 | [23] 0.993 | S. cerevisiae deletion strains, locus YOL006C, strain TOP1, active compounds read low 1.03 | [24] 1.01 | [26] 0.946

Cc1ccc(C)n1-c1ccc(C(=O)NNC(=O)c2ccc3nccnc3c2)cc1
inactive: [1] 0.989 | [2] 1 | S. cerevisiae deletion strains, locus YCL061C, strain MRC1, active compounds read low 1.06 | [3] 0.989 | [4] 1.04 | [5] 1.01 | [6] 1.01 | [7] 1.14 | [8] 0.986 | [9] 0.979 | [10] 1.02 | [11] 1.06 | [12] 0.991 | [13] 1.01 | [14] 0.999 | [15] 0.921 | [16] 1.11 | [17] 0.98 | [18] 0.989 | [19] 0.986 | S. cerevisiae deletion strains, locus YNL128W, strain TEP1, active compounds read low 0.991 | [20] 1.02 | [21] 0.992 | [22] 0.999 | [23] 1 | [24] 0.995 | [25] 0.976 | [26] 1.13 | S. cerevisiae strains, strain wild type, active compounds read low 0.993

Cc1cc(C(=O)NNS(=O)(=O)c2ccc(F)c(Cl)c2)nn1-c1c(Cl)cc(Cl)cc1Cl
inactive: S. cerevisiae deletion strains, locus YAR019C, strain CDC15, active compounds read low 0.978 | S. cerevisiae deletion strains, locus YBL105C, strain PKC1, active compounds read low 0.979 | S. cerevisiae deletion strains, locus YBR135W, strain CKS1, active compounds read low 0.985 | S. cerevisiae deletion strains, locus YBR136W, strain MEC1, active compounds read low 0.987 | S. cerevisiae deletion strains, locus YBR160W, strain CDC28, active compounds read low 0.98 | S. cerevisiae deletion strains, locus YDL017W, strain CDC7, active compounds read low 0.985 | S. cerevisiae deletion strains, locus YDL028C, strain MPS1, active compounds read low 0.985 | [3] 0.975 | S. cerevisiae deletion strains, locus YDL108W, strain KIN28, active compounds read low 0.99 | S. cerevisiae deletion strains, locus YDL132W, strain cdc53, active compounds read low 0.974 | S. cerevisiae deletion strains, locus YDL214C, strain PRR2, active compounds read low 1.04 | S. cerevisiae deletion strains, locus YDR052C, strain DBF4, active compounds read low 0.987 | S. cerevisiae deletion strains, locus YDR054C, strain cdc34, active compounds read low 0.983 | S. cerevisiae deletion strains, locus YDR226W, strain ADK1, active compounds read low 0.98 | S. cerevisiae deletion strains, locus YDR477W, strain SNF1, active compounds read low 1.03 | S. cerevisiae deletion strains, locus YER123W, strain YCK3, active compounds read low 1.04 | S. cerevisiae deletion strains, locus YER133W, strain GLC7, active compounds read low 1.04 | S. cerevisiae deletion strains, locus YFL009W, strain cdc4, active compounds read low 0.982 | S. cerevisiae deletion strains, locus YFL029C, strain CAK1, active compounds read low 0.988 | S. cerevisiae deletion strains, locus YFR003C, strain YPI1, active compounds read low 0.981 | S. cerevisiae deletion strains, locus YFR019W, strain FAB1, active compounds read low 1.02 | S. cerevisiae deletion strains, locus YFR028C, strain CDC14, active compounds read low 0.979 | S. cerevisiae deletion strains, locus YGR040W, strain KSS1, active compounds read low 1.03 | S. cerevisiae deletion strains, locus YGR052W, strain FMP48, active compounds read low 1.1 | S. cerevisiae deletion strains, locus YGR092W, strain DBF2, active compounds read low 1.02 | [7] 1.09 | S. cerevisiae deletion strains, locus YHR079C, strain IRE1, active compounds read low 1.05 | S. cerevisiae deletion strains, locus YHR082C, strain KSP1, active compounds read low 1.11 | S. cerevisiae deletion strains, locus YHR205W, strain SCH9, active compounds read low 1.04 | S. cerevisiae deletion strains, locus YIL147C, strain SLN1, active compounds read low 0.99 | S. cerevisiae deletion strains, locus YJL095W, strain BCK1, active compounds read low 1.07 | S. cerevisiae deletion strains, locus YJL128C, strain PBS2, active compounds read low 0.905 | S. cerevisiae deletion strains, locus YJL157C, strain FAR1, active compounds read low 1.03 | S. cerevisiae deletion strains, locus YJR016C, strain ILV3, active compounds read low 0.982 | S. cerevisiae deletion strains, locus YJR066W, strain TOR1 (second series), active compounds read low 1.05 | S. cerevisiae deletion strains, locus YJR066W, strain TOR1, active compounds read low 1.02 | S. cerevisiae deletion strains, locus YKL048C, strain ELM1, active compounds read low 1.01 | S. cerevisiae deletion strains, locus YKL067W, strain YNK1, active compounds read low 1.03 | S. cerevisiae deletion strains, locus YKL101W, strain HSL1, active compounds read low 1.02 | S. cerevisiae deletion strains, locus YKL193C, strain SDS22, active compounds read low 0.996 | S. cerevisiae deletion strains, locus YKL203C, strain TOR2, active compounds read low 1.13 | S. cerevisiae deletion strains, locus YLR113W, strain HOG1, active compounds read low 1.06 | S. cerevisiae deletion strains, locus YLR133W, strain CKI1, active compounds read low 1.02 | S. cerevisiae deletion strains, locus YLR403W, strain SFP1, active compounds read low 1.06 | S. cerevisiae deletion strains, locus YML070W, strain DAK1, active compounds read low 1.03 | S. cerevisiae deletion strains, locus YMR001C, strain CDC5, active compounds read low 0.993 | S. cerevisiae deletion strains, locus YMR205C, strain PFK2 (second series), active compounds read low 1.03 | S. cerevisiae deletion strains, locus YMR277W, strain FCP1, active compounds read low 0.978 | S. cerevisiae deletion strains, locus YNL006W, strain LST8, active compounds read low 0.994 | S. cerevisiae deletion strains, locus YNL020C, strain ARK1, active compounds read low 1.03 | S. cerevisiae deletion strains, locus YNL161W, strain CBK1, active compounds read low 0.988 | S. cerevisiae deletion strains, locus YNL183C, strain NPR1, active compounds read low 1.13 | S. cerevisiae deletion strains, locus YNL207W, strain RIO2, active compounds read low 0.986 | S. cerevisiae deletion strains, locus YNL222W, strain SSU72, active compounds read low 0.99 | S. cerevisiae deletion strains, locus YNL307C, strain MCK1 (second series), active compounds read low 1.04 | S. cerevisiae deletion strains, locus YOL078W, strain AVO1, active compounds read low 0.99 | S. cerevisiae deletion strains, locus YOL136C, strain PFK27, active compounds read low 1.04 | S. cerevisiae deletion strains, locus YOR061W, strain CKA2, active compounds read low 1.03 | S. cerevisiae deletion strains, locus YOR119C, strain RIO1, active compounds read low 1.08 | S. cerevisiae deletion strains, locus YOR231W, strain MKK1, active compounds read low 1.03 | S. cerevisiae deletion strains, locus YOR329C, strain SCD5, active compounds read low 0.985 | S. cerevisiae deletion strains, locus YPL031C, strain PHO85, active compounds read low 1.04 | S. cerevisiae deletion strains, locus YPL153C, strain RAD53, active compounds read low 1.03 | S. cerevisiae deletion strains, locus YPL204W, strain HRR25, active compounds read low 1.04 | S. cerevisiae deletion strains, locus YPL209C, strain IPL1, active compounds read low 0.987 | S. cerevisiae deletion strains, locus YPL256C, strain CLN2, active compounds read low 1.02 | S. cerevisiae deletion strains, locus YPR025C, strain CCL1, active compounds read low 0.981 | S. cerevisiae deletion strains, locus YPR106W, strain ISR1, active compounds read low 0.98 | S. cerevisiae deletion strains, locus YPR111W, strain DBF20, active compounds read low 0.964 | S. cerevisiae deletion strains, strain NNK1, active compounds read low 0.986 | S. cerevisiae deletion strains, strain TSCII, active compounds read low 0.995
